# For some of these results: Potency and affinity values are given separately. The source made the active and inactive calls.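 Rule for the calls, unless noted: active = calcium signal rise above buffer-control mean plus 5 SD in both duplicates, and also a hit in the primary screen; inactive = the rest.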
# Tests used:
# [1] = tested on: TRPC4 beta (transient receptor potential cation channel C4), mouse; assay: activators of mouse TRPC4 channel, confirmation, cell-based, Fluo4 calcium, HEK293 TRPC4beta/mu-opioid, duplicates, 10 µM (AID 2426;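 active = fluorescence ratio normalized to control raised more than 50% in primary screen plus both repeat runs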); settings: Fluo4 calcium fluorescence, at 10 µM; active compounds read high
# [2] = tested on: transient receptor potential cation channel C4 beta (TRPC4), mouse; assay: activators of mouse TRPC4 channel, confirmation, cell-based, second round, Fluo4, HEK293 TRPC4beta/mu-opioid, 1 µM (AID 2461;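 active = primary screen active and over 50% activation in each of two duplicate runs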); settings: Fluo4 calcium fluorescence, at 1 µM; active compounds read high
# [3] = tested on: TRPC4 (transient receptor potential cation channel C4 beta), mouse; assay: positive allosteric modulators of mouse TRPC4, confirmation, cell-based, second round, Fluo-4, HEK293 TRPC4beta/mu-opioid, 1 µM (AID 2554;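 active = primary screen hit whose fluorescence ratio, in both repeats, exceeds the weak agonist control mean by 3 SD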); settings: DAMGO EC20, Fluo-4 calcium flux, at 1 µM; active compounds read high
# [4] = tested on: TRPC4 beta (transient receptor potential cation channel C4), mouse; assay: positive allosteric modulators of mouse TRPC4, confirmation, cell-based, Fluo-4, HEK293 TRPC4beta/mu-opioid (AID 2555;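 active = primary screen hit whose calcium fluorescence ratio, in both repeats, exceeds the weak agonist control mean by 3 SD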); settings: DAMGO EC20, Fluo-4 calcium flux, at 10 µM; active compounds read high
# [5] = molecular target: Short transient receptor potential channel 4 (Mus musculus) (UniProt Q9QUQ5); assay: inhibitors of mouse TRPC4 channel, confirmation, cell-based, Fluo4, HEK293 TRPC4beta/mu-opioid (AID 2636;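 active = calcium signal cut by more than 3 SD below the full-agonist control yet still positive, in both repeats and the earlier primary screen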); settings: DAMGO, Fluo4 calcium flux, at 10 µM; active compounds read high
# [6] = molecular target: Short transient receptor potential channel 4 (Mus musculus) (UniProt Q9QUQ5); assay: inhibitors of mouse TRPC4 channel, confirmation, cell-based, second round, Fluo4, HEK293 TRPC4beta/mu-opioid, 1 µM (AID 2637;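 active = calcium signal ratio cut to more than 3 SD under the fully stimulated control mean yet still positive, in both repeats and the primary screen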;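 for inhibition: percent of integrated ratio relative to wells lacking test compound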); settings: Fluo4 calcium flux, DAMGO, at 1 µM; active compounds read high
# [7] = molecular target: Short transient receptor potential channel 4 (Mus musculus) (UniProt Q9QUQ5); assay: mouse TRPC4 channel activators, dose response, cell-based, HEK293 TRPC4/mu-opioid, Fluo-4 calcium (AID 434937;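 active = primary screen activator hit with a dose response curve and TRPC4 channel activation at any tested dose; inactive = no activation, no dose response, or not a primary hit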)
# [8] = molecular target: Short transient receptor potential channel 4 (Mus musculus) (UniProt Q9QUQ5); assay: TRPC4 positive allosteric modulators, dose response, cell-based, HEK293 TRPC4/mu-opioid, Fluo-4 calcium, EC20 DAMGO (AID 434941;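 active = earlier screen potentiator hit that boosts the TRPC4 ion channel at some dose, with a dose response; inactive = no potentiation, no dose response, or not a prior hit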;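 note: calcium entry triggered by an EC20 dose of DAMGO at the co-expressed mu-opioid receptor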)
# [9] = molecular target: Short transient receptor potential channel 6 (Mus musculus) (UniProt Q61143); assay: inhibition of mouse TRPC6 channel, confirmation, selectivity assay for TRPC4 inhibitor project, cell-based, HEK293, membrane potential dye, duplicate (AID 434948;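 active = active in primary screen and both duplicates, each dropping signal beyond three positive-control SD with fluorescence still positive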); settings: HEK293 TRPC6, membrane potential dye fluorescence, at 10 µM, stimulated with maximal-effect acetylcholine; active compounds read high
# [10] = molecular target: Short transient receptor potential channel 6 (Mus musculus) (UniProt Q61143); assay: activation of mouse TRPC6 channel, confirmation, selectivity assay for TRPC4 activator project, cell-based, HEK293, membrane potential dye, duplicate (AID 434950;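 active = membrane potential signal rise above negative control mean plus 3 SD in both duplicates, also active in the earlier TRPC4 screen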); settings: HEK293 TRPC6, membrane potential fluorescence, at 10 µM; active compounds read high
# [11] = molecular target: Short transient receptor potential channel 6 (Mus musculus) (UniProt Q61143); assay: TRPC6 potentiation by TRPC4 potentiator hits, confirmation, selectivity assay for TRPC4 potentiator project, HEK293 cells, membrane potential dye, duplicate (AID 434952;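 active = compound raising the membrane signal above positive-control mean plus 3 SD in both repeats, and a primary screen hit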); settings: HEK293 TRPC6, membrane potential dye fluorescence, at 10 µM, maximal acetylcholine added after compound; active compounds read high
# [12] = molecular target: Short transient receptor potential channel 4 (Mus musculus) (UniProt Q9QUQ5); assay: calcium flux activators in TRPC4/5HT1a cells, counter-screen for TRPC4 activator project, cell-based, second counter screen, HEK293 TRPC4/5HT1a, Fluo-4 (AID 434977); settings: Fluo-4 calcium flux, at 10 µM; active compounds read high
# [13] = calcium flux inhibitors in TRPC4/5HT1a cells, confirmation, counter-screen for TRPC4 inhibitor project, cell-based, second counter screen, HEK293 TRPC4/5HT1a, Fluo-4 (AID 434978;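 active = primary screen active whose calcium signal fell more than 3 SD beyond the full-serotonin control mean in both duplicate plates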;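 for outcome: serotonin given first at submaximal then at maximal dose after compound preincubation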); settings: Fluo-4 calcium flux, at 10 µM, serotonin added to trigger calcium flux; active compounds read high
# [14] = tested on: TRPC4 (mouse), co-expressed with 5HT1a in HEK293; assay: calcium flux potentiators in TRPC4/5HT1a cells, confirmation, counter-screen for TRPC4 potentiator project, cell-based, second counter screen, HEK293 TRPC4/5HT1a, Fluo-4 (AID 434979;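 active = signal rise over 3 SD above mean of control wells given weak agonist, in both repeats and first screen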); settings: Fluo-4 calcium flux, at 10 µM, serotonin added at its EC20 dose; active compounds read high
# [15] = calcium flux activation in mu-opioid HEK293 cells, confirmation, counter-screen for TRPC4 activator project, cell-based, HEK293 mu-opioid receptor line (AID 449723;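 active = hit in primary screen, with calcium signal over 5 SD above buffer well mean in both duplicates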;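 note: counter screen cells carry the mu-opioid receptor alone and lack TRPC4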); settings: Fluo-4 calcium fluorescence, at 10 µM; active compounds read high
# [16] = calcium flux enhancement in mu-opioid HEK293 cells, confirmation, counter-screen for TRPC4 allosteric potentiator project, cell-based, HEK293 mu-opioid receptor line (AID 449724;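 active = calcium signal rise more than 3 SD above the low-dose agonist control mean, in both duplicate plates and the primary screen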); settings: Fluo-4 calcium flux, at 10 µM, compound added before EC20 DAMGO stimulus; active compounds read high
# Chain of Short transient receptor potential channel 6 (Mus musculus) (Q61143 whole entry, looked up): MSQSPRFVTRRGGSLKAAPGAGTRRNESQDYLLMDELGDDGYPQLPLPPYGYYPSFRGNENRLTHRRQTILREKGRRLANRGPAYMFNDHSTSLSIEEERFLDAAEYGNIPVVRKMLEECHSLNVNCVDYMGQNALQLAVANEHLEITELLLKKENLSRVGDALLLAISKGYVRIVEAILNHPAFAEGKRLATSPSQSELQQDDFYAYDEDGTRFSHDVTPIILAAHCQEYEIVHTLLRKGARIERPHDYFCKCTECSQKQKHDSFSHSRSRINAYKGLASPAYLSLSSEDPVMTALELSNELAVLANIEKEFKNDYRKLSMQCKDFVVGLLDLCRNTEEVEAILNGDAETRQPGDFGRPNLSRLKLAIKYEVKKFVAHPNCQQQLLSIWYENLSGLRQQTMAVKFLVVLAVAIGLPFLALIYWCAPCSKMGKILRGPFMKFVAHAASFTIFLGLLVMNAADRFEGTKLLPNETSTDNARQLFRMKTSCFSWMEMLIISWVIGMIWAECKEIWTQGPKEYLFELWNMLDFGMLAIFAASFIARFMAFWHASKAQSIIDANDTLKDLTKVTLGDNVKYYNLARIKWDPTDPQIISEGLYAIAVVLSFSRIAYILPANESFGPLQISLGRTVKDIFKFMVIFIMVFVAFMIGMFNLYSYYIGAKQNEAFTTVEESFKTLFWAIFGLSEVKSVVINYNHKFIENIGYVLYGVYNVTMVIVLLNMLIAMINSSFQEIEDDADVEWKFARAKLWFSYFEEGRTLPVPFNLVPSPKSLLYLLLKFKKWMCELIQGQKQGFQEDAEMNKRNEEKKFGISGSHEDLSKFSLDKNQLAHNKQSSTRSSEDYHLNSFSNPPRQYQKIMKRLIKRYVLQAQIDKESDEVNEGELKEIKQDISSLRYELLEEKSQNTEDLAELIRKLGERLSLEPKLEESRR
# Chain of Short transient receptor potential channel 4 (Mus musculus) (Q9QUQ5 whole entry, looked up): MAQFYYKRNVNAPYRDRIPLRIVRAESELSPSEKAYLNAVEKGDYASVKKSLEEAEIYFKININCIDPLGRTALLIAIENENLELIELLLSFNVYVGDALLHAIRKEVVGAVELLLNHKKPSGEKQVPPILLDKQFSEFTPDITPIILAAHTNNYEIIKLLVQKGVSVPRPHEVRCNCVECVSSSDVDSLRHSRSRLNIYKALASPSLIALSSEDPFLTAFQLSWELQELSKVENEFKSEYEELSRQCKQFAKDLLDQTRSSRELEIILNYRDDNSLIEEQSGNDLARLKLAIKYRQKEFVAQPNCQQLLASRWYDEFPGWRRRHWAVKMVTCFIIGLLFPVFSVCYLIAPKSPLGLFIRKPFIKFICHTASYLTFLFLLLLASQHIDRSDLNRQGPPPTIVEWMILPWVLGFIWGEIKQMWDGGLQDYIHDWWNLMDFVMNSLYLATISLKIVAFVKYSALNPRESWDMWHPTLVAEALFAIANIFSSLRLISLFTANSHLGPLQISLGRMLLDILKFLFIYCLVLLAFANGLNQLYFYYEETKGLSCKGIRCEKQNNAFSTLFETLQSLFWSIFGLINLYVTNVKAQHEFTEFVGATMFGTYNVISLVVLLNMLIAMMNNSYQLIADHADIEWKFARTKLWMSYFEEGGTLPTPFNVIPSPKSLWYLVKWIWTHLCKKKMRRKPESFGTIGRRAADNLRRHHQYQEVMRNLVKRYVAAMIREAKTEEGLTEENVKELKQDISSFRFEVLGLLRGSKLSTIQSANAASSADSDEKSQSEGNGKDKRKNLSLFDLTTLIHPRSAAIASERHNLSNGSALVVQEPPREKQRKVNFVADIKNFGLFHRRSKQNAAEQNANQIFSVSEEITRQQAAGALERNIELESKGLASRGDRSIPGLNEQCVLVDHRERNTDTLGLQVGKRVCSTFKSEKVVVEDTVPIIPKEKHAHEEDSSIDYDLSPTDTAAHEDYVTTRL
Compound,outcome [1],outcome [2],outcome [3],outcome [4],inhibition [5],inhibition [6],outcome [7],outcome [8],inhibition [9],outcome [10],outcome [11],outcome [12],inhibition [13],outcome [14],outcome [15],outcome [16],outcome [9],outcome [6],outcome [13],outcome [5]
O=C(CN1CCCCCC1)N1c2ccccc2Sc2ccccc21,inactive,inactive,inactive,inactive,79% (active),56% (active),inactive,inactive,21% (active),inactive,inactive,inactive,29.7% (active),inactive,inactive,inactive,,,,
Cc1cc(-c2csc3ncnc(N4CCN(C)CC4)c23)cc(C)c1C,inactive,inactive,inactive,inactive,84% (active),49% (active),inactive,inactive,,inactive,inactive,inactive,16.6% (active),inactive,inactive,inactive,inactive,,,
COC(=O)c1cccc(NC(=S)Nc2cccc(Cl)c2Cl)c1,inactive,inactive,inactive,inactive,78% (active),,inactive,inactive,,inactive,inactive,inactive,,inactive,inactive,inactive,inactive,inactive,inactive,
CCOC(=O)C1(CC2CC2)CCN(Cc2cc(Cl)c(O)c(OC)c2)CC1,inactive,inactive,inactive,inactive,71% (active),,inactive,inactive,,inactive,inactive,inactive,,inactive,inactive,inactive,inactive,inactive,inactive,
CCOc1ccc2[nH]c3c(N4CCN(c5ccccn5)CC4)ncnc3c2c1,inactive,inactive,inactive,inactive,83% (active),,inactive,inactive,,inactive,inactive,inactive,,inactive,inactive,inactive,inactive,inactive,inactive,
CSCCNC(=O)c1ccc(OC2CCN(CCc3ccccc3)CC2)cc1,inactive,inactive,inactive,inactive,,65% (active),inactive,inactive,,inactive,inactive,inactive,,inactive,inactive,inactive,inactive,,inactive,inactive
CCOc1cc(CNCCCN2CCOCC2)cc(Br)c1OCC(=O)Nc1cccc(C(F)(F)F)c1,inactive,inactive,inactive,inactive,101% (active),40% (active),inactive,inactive,,inactive,inactive,inactive,30.5% (active),inactive,inactive,inactive,inactive,,,
COCCCNc1cc(C)nc2ccccc12,inactive,inactive,inactive,inactive,94% (active),,inactive,inactive,50.5% (active),inactive,inactive,inactive,,inactive,inactive,inactive,,inactive,inactive,
CN(Cc1cnn(C)c1)C(=O)c1ccc(OC2CCN(CCc3ccccc3)CC2)cc1,inactive,inactive,inactive,inactive,88% (active),59% (active),inactive,inactive,,inactive,inactive,inactive,,inactive,inactive,inactive,inactive,,inactive,
Cc1ccc(CNC(C)c2ccccc2)cc1 (stereo unspecified),inactive,inactive,inactive,inactive,92% (active),,inactive,inactive,,inactive,inactive,inactive,30.6% (active),inactive,inactive,inactive,inactive,inactive,,
CCOc1ccc2ccccc2c1CNCCc1ccc(S(N)(=O)=O)cc1,inactive,inactive,inactive,inactive,92% (active),,inactive,inactive,,inactive,inactive,inactive,35.5% (active),inactive,inactive,inactive,inactive,inactive,,
Cc1cc(C)c2nc(C)cc(N/N=C/c3ccc(O)cc3)c2c1,inactive,inactive,inactive,inactive,91% (active),,inactive,inactive,35% (active),inactive,inactive,inactive,,inactive,inactive,inactive,,inactive,inactive,
CCCCC[n+]1cccc2c3ccccc3ccc21,inactive,inactive,inactive,inactive,93% (active),,inactive,inactive,29% (active),inactive,inactive,inactive,28.4% (active),inactive,inactive,inactive,,inactive,,
N#Cc1c(N2CCCCC2)nc(N)c2c(N)nc3c(c12)CC(c1ccccc1)O3 (stereo unspecified),inactive,inactive,inactive,inactive,87% (active),49% (active),inactive,inactive,,inactive,inactive,inactive,31.5% (active),inactive,inactive,inactive,inactive,,,
CC(C)C(=O)Nc1ccc(C(=O)Nc2nnc(C(C)(C)C)s2)cc1,inactive,inactive,inactive,inactive,57% (active),,inactive,inactive,,inactive,inactive,inactive,35.1% (active),inactive,inactive,inactive,inactive,inactive,,
CC(=O)Oc1ccc(/C=C(\NC(=O)c2ccco2)C(=O)NCc2ccccc2)cc1,inactive,inactive,inactive,inactive,82% (active),,inactive,inactive,,inactive,inactive,inactive,44.5% (active),inactive,inactive,inactive,inactive,inactive,,

# From PubChem BioAssay
